Laboratory results: PubChem BioAssay AID1159580 (chemical genetic matrix, 2015)
In all, about 5,500 compounds went through this assay and about 2,000 (36%) were called active. Not shown: some 18% with an inconclusive outcome. Cut-off read from the data, not from the text of the source: active = normalized growth mostly below about 0.91 (no sharp cut-off); inconclusive = no clear call, values can overlap the other calls; inactive = mostly above about 0.92. The list shows a part of the results.

Assay: chemical genetic growth profiling, strain panel (AID 1159580);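 note: tested at 20 µM; growth read once vehicle control cultures reached saturation at 30 °C; 1 = growth at the plate median or of vehicle wells; lower values mean less growth of the strain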
Conditions: S. cerevisiae deletion strains, growth OD

Measured: normalized growth

COc1ccc(-c2oc3cc(OC)c(OC)c(OC)c3c(=O)c2OC)cc1
inactive: locus YAL021C, strain ccr4, active compounds read low 0.993 | locus YAL030W, strain snc1, active compounds read low 0.979 | locus YBR023C, strain chs3, active compounds read low 0.919 | locus YBR171W, strain sec66, active compounds read low 0.978 | locus YBR231C, strain swc5, active compounds read low 0.93 | locus YBR279W, strain paf1, active compounds read low 0.982 | locus YCL011C, strain gbp2, active compounds read low 0.955 | locus YCL016C, strain dcc1, active compounds read low 0.948 | locus YCL061C, strain MRC1, active compounds read low 0.964 | locus YCL069W, strain vba3, active compounds read low 0.993 | locus YCR088W, strain abp1, active compounds read low 0.991 | locus YDL005C, strain med2, active compounds read low 0.982 | locus YDL040C, strain nat1, active compounds read low 0.984 | locus YDR001C, strain nth1, active compounds read low 0.982 | locus YDR069C, strain doa4, active compounds read low 0.987 | locus YDR159W, strain sac3, active compounds read low 0.982 | locus YDR195W, strain ref2 1.04 | locus YDR297W, strain sur2, active compounds read low 0.976 | locus YDR334W, strain swr1, active compounds read low 0.98 | locus YDR335W, strain msn5, active compounds read low 0.985 | locus YEL003W, strain gim4, active compounds read low 0.977 | locus YEL037C, strain rad23, active compounds read low 0.982 | locus YEL061C, strain CIN8 (second series), active compounds read low 0.98 | locus YER015W, strain faa2, active compounds read low 0.981 | locus YER016W, strain bim1, active compounds read low 0.988 | locus YER111C, strain swi4, active compounds read low 0.983 | locus YFR010W, strain ubp6, active compounds read low 0.981 | locus YGL167C, strain pmr1, active compounds read low 0.976 | locus YGL173C, strain kem1, active compounds read low 0.97 | locus YGL227W, strain vid30, active compounds read low 0.987 | locus YGL240W, strain doc1, active compounds read low 0.959 | locus YHR013C, strain ard1, active compounds read low 0.87 | locus YHR027C, strain rpn1, active compounds read low 0.983 | locus YHR030C, strain SLT2, active compounds read low 1.02 | locus YHR079C, strain IRE1, active compounds read low 1.02 | locus YJL092W, strain hpr5, active compounds read low 0.984 | locus YJL095W, strain BCK1 (second series), active compounds read low 0.972 | locus YJL095W, strain BCK1, active compounds read low 0.959 | locus YJL115W, strain asf1, active compounds read low 0.997 | locus YJL129C, strain trk1, active compounds read low 0.907 | locus YJL154C, strain vps35, active compounds read low 0.994 | locus YJL164C, strain tpk1, active compounds read low 0.928 | locus YJL166W, strain qcr8, active compounds read low 0.934 | locus YJL187C, strain SWE1, active compounds read low 0.98 | locus YJR066W, strain TOR1, active compounds read low 0.967 | locus YKL160W, strain elf1, active compounds read low 0.945 | locus YKR026C, strain gcn3, active compounds read low 0.978 | locus YKR091W, strain srl3, active compounds read low 0.99 | locus YLL001W, strain dnm1, active compounds read low 0.953 | locus YLL026W, active compounds read low 0.983 | locus YLL041C, strain sdh2, active compounds read low 0.985 | locus YLR027C, strain aat2, active compounds read low 0.96 | locus YLR113W, strain HOG1, active compounds read low 0.887 | locus YLR258W, strain gsy2, active compounds read low 0.967 | locus YLR342W, strain FKS1, active compounds read low 0.989 | locus YLR357W, strain rsc2, active compounds read low 0.896 | locus YLR370C, strain arc18, active compounds read low 0.969 | locus YLR384C, strain iki3, active compounds read low 0.974 | locus YML120C, strain ndi1, active compounds read low 0.966 | locus YMR058W, strain fet3, active compounds read low 0.959 | locus YMR125W, strain sto1, active compounds read low 0.96 | locus YMR129W, active compounds read low 0.992 | locus YMR205C, strain PFK2, active compounds read low 0.926 | locus YMR231W, strain pep5, active compounds read low 1 | locus YNL183C, strain NPR1, active compounds read low 0.928 | locus YNL209W, strain ssb2, active compounds read low 0.989 | locus YNL248C, strain rpa49, active compounds read low 0.984 | locus YNL322C, strain KRE1 (second series), active compounds read low 0.98 | locus YNR049C, strain mso1, active compounds read low 0.991 | locus YOR001W, strain rrp6, active compounds read low 0.978 | locus YOR070C, strain gyp1, active compounds read low 0.978 | locus YOR080W, strain dia2, active compounds read low 0.991 | locus YOR083W, strain WHI5, active compounds read low 0.915 | locus YOR106W, strain vam3, active compounds read low 0.942 | locus YOR231W, strain MKK1, active compounds read low 1.02 | locus YOR265W, strain rbl2, active compounds read low 0.968 | locus YOR270C, strain vph1, active compounds read low 0.785 | locus YOR290C, strain snf2, active compounds read low 0.88 | locus YPL051W, strain arl3, active compounds read low 0.927 | locus YPL078C, strain atp4, active compounds read low 0.93 | locus YPL106C, strain sse1, active compounds read low 0.944 | locus YPL240C, strain hsp82, active compounds read low 0.969 | locus YPL256C, strain CLN2, active compounds read low 1.04
active: locus YAL026C, strain drs2, active compounds read low 0.881 | locus YBL061C, strain skt5, active compounds read low 0.911 | locus YBR009C, strain hhf1, active compounds read low 0.899 | locus YDR137W, strain rgp1, active compounds read low 0.797 | locus YDR392W, strain spt3, active compounds read low 0.421 | locus YER155C, strain BEM2 (second series), active compounds read low 0.84 | locus YGL253W, strain hxk2, active compounds read low 0.89 | locus YHR142W, strain chs7, active compounds read low 0.718 | locus YLR221C, strain rsa3, active compounds read low 0.907 | locus YLR262C, strain YPT6 (second series), active compounds read low 0.795 | locus YLR320W, strain mms22, active compounds read low 0.815 | locus YNL071W, strain lat1, active compounds read low 0.734
